Activity calls are given as the source filed them.
These compounds were tested on XIP peptide (Xip251-270) binding (assay: small-molecule binders of XIP peptide, primary screen, biochemical, small-molecule microarray, fluorescence 635/667 nm, 0.1 µg/mL protein (AID 1182)). Conditions: fluorescent protein binding, 635 nm, higher = more signal, called active from +8 up or from −8 down.

Composite z-score, inactive:
COc1ccc([Si](C)(C)[C@H]2[C@H](CC(=O)N3Cc4ccccc4C[C@H]3CO)O[C@@]3(C(=O)N(C)c4ccccc43)[C@@H]2C)cc1 0.958
O=C1O[C@H](Cc2ccccc2)[C@@H]2[C@H]3C=CCCC=C3CN2[C@H]1Cc1ccc(O)cc1 0.127
CCOc1cc(C(O)C2C=CC3C(=O)N(c4ccccc4)C(=O)C3N2Nc2ccccc2F)ccc1O (stereo not given) 1.11
[N-]=[N+]=NCc1ccccc1[C@@H]1OC(c2ccc(OCCCO)cc2)=N[C@]1(Cc1ccccc1N=[N+]=[N-])C(=O)O 1.21
[N-]=[N+]=Nc1ccccc1C[C@@]1(C(=O)NCC(O)CO)N=C(c2ccc(OCCCO)cc2)O[C@@H]1c1ccccc1 (stereo not given in full) 0.105
C=CCC(OC(C)=O)[C@@H]1[C@@H](N(Cc2ccc(-c3cccc(C(F)(F)F)c3)o2)C(=O)Cc2ccc(F)cc2)c2cc(OCCCO)ccc2N1C(=O)Cc1ccc2ccccc2c1 (stereo not given in full) -0.068
COc1cc(CO)cc(I)c1O[C@H]1C=C(C(=O)NCCO)C[C@@H]2O[C@H]12 0.28
CCCC=C(CCC)[C@@H](NC(=O)OCC(C)C)c1ccc(C(=O)OC)cc1 0.402
COC(=O)[C@@]1(Cc2ccc(F)cc2)[C@H]2c3cc(C(=O)N(C)C)n(CCc4ccc(O)c(O)c4)c3C[C@H]2CN1C(=O)c1ccccc1 -0.574
CC(C)=CCCC(C)=CC(O)C1C=CC2C(=O)NC(=O)C2N1Nc1ccc(Cl)cc1Cl (stereo not given) 0.323
Cc1ccc(F)cc1S(=O)(=O)N[C@H]1CCN(Cc2ccc(OC(C)C)cc2)C1 0.479
COCCOC(=O)N1C(=O)[C@@]2(c3cc(C#CCCO)ccc31)[C@H](c1ccccc1OCCO)N1[C@H](c3ccccc3)[C@H](c3ccccc3)OC(=O)[C@H]1[C@@H]2C(N)=O 0.316
COc1ccc(C(O)C2C=CC3C(=O)NC(=O)C3N2Nc2ccc(Cl)cc2Cl)c2ccccc12 (stereo not given) 1.62
COc1ccc(C(=O)Nc2cccc(CN3C(=O)[C@]4(O[C@H](CC(=O)N5Cc6ccccc6C[C@H]5CO)[C@@H]([Si](C)(C)c5ccc(OC)cc5)[C@@H]4C)c4ccccc43)c2)cc1 -0.335
C=CCNC(=O)[C@@H]1[C@H]2C(=O)O[C@H](c3ccccc3)[C@H](c3ccccc3)N2[C@H](c2ccc(OCCO)cc2)[C@@]12C(=O)Nc1ccc(C#CC3(O)CCCCCC3)cc12 1.02
C=CC[C@]1(C(=O)NCC(O)CO)COC(c2ccc(OCCCO)cc2)=N1 (stereo not given in full) -0.933
C=CCC(OC(C)=O)[C@@H]1[C@@H](N(Cc2ccc(-c3cccc(C(F)(F)F)c3)o2)C(=O)c2ccc(-c3ccccc3)cc2)c2cc(OCCCO)ccc2N1C(=O)c1ccc2ccccc2c1 (stereo not given in full) 0.405
C=CC[C@@]1(C(=O)N(C)C)N=C(c2ccc(OCCCO)cc2)O[C@@H]1c1ccccc1CN=[N+]=[N-] 0.161
COc1ccc(C#Cc2ccc3c(c2)[C@]2(C(=O)N3)[C@H](C(=O)O)[C@H]3C(=O)O[C@H](c4ccccc4)[C@H](c4ccccc4)N3[C@@H]2c2ccccc2OCCO)cc1 1.89
COC(=O)[C@]1(CCC(=O)OC(C)(C)C)N=C(c2ccc(OCCCO)cc2)O[C@@H]1c1ccccc1N=[N+]=[N-] -0.194
CN1C(=O)C2C=CC(C(O)c3ccc(-c4ccccc4)s3)N(NC(=O)OC(C)(C)C)C2C1=O (stereo not given) 0.359
O=C1O[C@@H](c2ccccc2)[C@@H](c2ccccc2)N2[C@@H](c3ccc(OCCO)cc3)[C@]3(C(=O)Nc4ccc(C#CC5(O)CCCCCC5)cc43)[C@@H](C(=O)O)[C@H]12 2.23
C=CCN1C(=O)[C@]2(O[C@H](CCn3cc([C@H](O)c4ccccc4)nn3)[C@@H]([Si](C)(C)c3ccc(OC)cc3)[C@@H]2C)c2cc(NC(=O)c3ccc(OC)cc3)ccc21 0.586
CC(C)N1C(=O)C[C@@](C(=O)NCCN2CCOCC2)(c2ccc([N+](=O)[O-])cc2)[C@H]1c1ccc(CO)cc1 0.534
COC(=O)[C@@]1(Cc2ccccc2)[C@H]2c3cc(C(=O)N(C)C)n(CCSC(=N)N)c3C[C@H]2CN1C(=O)c1ccccc1 -0.667
CCCc1cc2c(n1CCc1ccc(Cl)cc1)C(C)C1CN(C(=O)c3ccccc3)C(C)(C(=O)OC)C21 (stereo not given) -0.573
O=C1C=C(c2ccccc2)C(=O)C2=C1CC([C@H]1Oc3ccccc3S(=O)(=O)N3CCC[C@@H]13)=CC2 -0.0015
CC(C)(C)N1CC=CC23O[C@@H]4C=CCCOC(=O)C4[C@H]2C(=O)N(CCCCCCO)[C@@H]3C1=O (stereo not given in full) 1.14
O=C(NC1CC1)[C@@H]1c2ccccc2C(=O)N(Cc2cc(C(F)(F)F)cc(C(F)(F)F)c2)[C@H]1c1ccc(CO)cc1 0.684
C=CCC(OC(C)=O)[C@@H]1[C@@H](N(Cc2cccc3ccccc23)C(=O)c2ccc(-c3ccccc3)cc2)c2cc(OCCCO)ccc2N1C(=O)Cc1ccc2ccccc2c1 (stereo not given in full) -0.419
O=C1c2ccccc2[C@@]2(Cc3ccccc3N(Cc3ccccc3)C2=O)[C@H](c2ccc(CO)cc2)N1Cc1ccccc1Cl 0.0408
CC1CC/C=C\[C@H]2OC34C=CCN(C(C)(C)C)C(=O)[C@H]3N(CCCO)C(=O)[C@@H]4C2C(=O)O1 (stereo not given in full) 0.453
O=C1C[C@@](C(=O)O)(c2ccc([N+](=O)[O-])cc2)[C@@H](c2ccc(CO)cc2)N1C1CCCCC1 0.803
C=C(COC)/C(=C/C[C@H](OC(C)=O)c1ccccc1OCCO)c1cc(C(=O)OC)ccc1OC 0.117
CC(C)N1C(=O)c2ccccc2[C@](C)(C(=O)NCC(F)(F)F)[C@@H]1c1ccc(CO)cc1 0.112

Reference: PubChem BioAssay
